Assay results taken from PubChem BioAssay (NCI).
“And” between values parts separate entries of the source, which are not always exact repeats. Equal entries are not always repeated. This is part of a sample that, as a whole, favours compounds with a hit. Of some 83,000 tested, about 20% had one in any assay.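 Negative percent growth values reflect cell death: -40 means 40% of the cells present at the start died, and -100 means all died.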 The source made the active and inactive calls. Rule for the calls: active = growth percent below 10; inactive = the rest.

Assays:
Experiment in all cases: NCI-60 one-dose screen, 48 h (100 = growth as untreated, 0 = no growth, -100 = all killed)
RPMI-8226 leukemia = test system: RPMI-8226 leukemia
OVCAR-8 ovarian = test system: OVCAR-8 ovarian
OVCAR-5 ovarian = test system: OVCAR-5 ovarian
OVCAR-4 ovarian = test system: OVCAR-4 ovarian
SK-OV-3 ovarian = details: 10 µM unless noted
IGROV1 ovarian = test system: IGROV1 ovarian
OVCAR-3 ovarian = test system: OVCAR-3 ovarian
HS 578T breast = test system: HS 578T breast
NCI/ADR-RES ovarian = test system: NCI/ADR-RES ovarian
T-47D breast = test system: T-47D breast
BT-549 breast = test system: BT-549 breast
MDA-MB-435 melanoma = test system: MDA-MB-435 melanoma
SW-620 colon = test system: SW-620 colon
MCF7 breast = details: 10 µM unless noted
HCT-116 colon = test system: HCT-116 colon
HCC-2998 colon = details: 10 µM unless noted
KM12 colon = test system: KM12 colon
SR leukemia = details: 10 µM unless noted

Measured: growth

CCN(CC)CCc1nc(-c2ccccc2)no1
inactive: RPMI-8226 leukemia; 10 µM unless noted 60.9% and 98.7% | OVCAR-8 ovarian; 10 µM unless noted 83.9% and 94.4% | OVCAR-5 ovarian; 10 µM unless noted 98.6% and 114% | OVCAR-4 ovarian; 10 µM unless noted 76.7% and 103% | SK-OV-3 ovarian 98.2% and 99.6% | IGROV1 ovarian; 10 µM unless noted 78.7% and 112% | OVCAR-3 ovarian; 10 µM unless noted 73.2% and 112% | HS 578T breast; 10 µM unless noted 98% | NCI/ADR-RES ovarian; 10 µM unless noted 89.8% and 99.4% | T-47D breast; 10 µM unless noted 55.8% and 81.1% | BT-549 breast; 10 µM unless noted 55.2% and 103% | MDA-MB-435 melanoma; 10 µM unless noted 90.1% and 99.3% | SW-620 colon; 10 µM unless noted 73.3% and 114% | MCF7 breast 58.5% and 96% | HCT-116 colon; 10 µM unless noted 85.5% and 103% | HCC-2998 colon 113% and 111% | KM12 colon; 10 µM unless noted 85% and 111%

Nc1ccc(N=Nc2ccc(S(=O)(=O)O)cc2)cc1S(=O)(=O)O
inactive: RPMI-8226 leukemia; 10 µM unless noted 86.7% and 40.2% | OVCAR-8 ovarian; 10 µM unless noted 96.5% and 79.6% | OVCAR-5 ovarian; 10 µM unless noted 101% and 107% | OVCAR-4 ovarian; 10 µM unless noted 118% and 87.9% | SK-OV-3 ovarian 105% and 106% | IGROV1 ovarian; 10 µM unless noted 79.3% and 76.1% | OVCAR-3 ovarian; 10 µM unless noted 108% and 210% | HS 578T breast; 10 µM unless noted 83.7% and 88.9% | NCI/ADR-RES ovarian; 10 µM unless noted 95.6% and 99.4% | T-47D breast; 10 µM unless noted 97.9% and 98.3% | BT-549 breast; 10 µM unless noted 120% and 148% | MDA-MB-435 melanoma; 10 µM unless noted 108% and 101% | SW-620 colon; 10 µM unless noted 115% and 97.8% | MCF7 breast 104% and 92.8% | HCT-116 colon; 10 µM unless noted 90.2% and 114% | HCC-2998 colon 105% and 94.5%

Cc1ccc(-c2noc(CC(=O)c3ccc([N+](=O)[O-])cc3)n2)cc1
inactive: RPMI-8226 leukemia; 10 µM unless noted 116% | OVCAR-8 ovarian; 10 µM unless noted 100% | OVCAR-5 ovarian; 10 µM unless noted 97.5% | OVCAR-4 ovarian; 10 µM unless noted 102% | SK-OV-3 ovarian 97.6% | IGROV1 ovarian; 10 µM unless noted 104% | OVCAR-3 ovarian; 10 µM unless noted 102% | HS 578T breast; 10 µM unless noted 99.8% | NCI/ADR-RES ovarian; 10 µM unless noted 104% | T-47D breast; 10 µM unless noted 87.8% | BT-549 breast; 10 µM unless noted 103% | MDA-MB-435 melanoma; 10 µM unless noted 98.1% | SW-620 colon; 10 µM unless noted 102% | MCF7 breast 98.2% | HCT-116 colon; 10 µM unless noted 98.7% | KM12 colon; 10 µM unless noted 98%

Cc1cc(-c2ccc(NS(=O)(=O)c3ccccc3)c(C)c2)ccc1NS(=O)(=O)c1ccccc1
inactive: SR leukemia 49.2% and 59.7% | RPMI-8226 leukemia; 10 µM unless noted 53.7% and 66.1% | OVCAR-5 ovarian; 10 µM unless noted 126% and 111% | OVCAR-4 ovarian; 10 µM unless noted 66.2% and 99% | SK-OV-3 ovarian 102% and 126% | IGROV1 ovarian; 10 µM unless noted 69.3% and 117% | OVCAR-3 ovarian; 10 µM unless noted 90.1% and 107% | HS 578T breast; 10 µM unless noted 83.4% and 92.6% | NCI/ADR-RES ovarian; 10 µM unless noted 86.1% and 87.3% | T-47D breast; 10 µM unless noted 78.7% and 105% | BT-549 breast; 10 µM unless noted 79.7% | MDA-MB-435 melanoma; 10 µM unless noted 92.5% and 102% | SW-620 colon; 10 µM unless noted 92.2% and 108% | HCT-116 colon; 10 µM unless noted 70.7% and 101% | HCC-2998 colon 100% and 110%

C[N+](C)(C)CN1C(=O)c2ccccc2C1=O
inactive: SR leukemia 83.8% | RPMI-8226 leukemia; 10 µM unless noted 106% | OVCAR-5 ovarian; 10 µM unless noted 105% | OVCAR-4 ovarian; 10 µM unless noted 101% | SK-OV-3 ovarian 98.1% | OVCAR-3 ovarian; 10 µM unless noted 109% | HS 578T breast; 10 µM unless noted 103% | NCI/ADR-RES ovarian; 10 µM unless noted 112% | T-47D breast; 10 µM unless noted 96.5% | BT-549 breast; 10 µM unless noted 98.6% | MDA-MB-435 melanoma; 10 µM unless noted 97.6% | SW-620 colon; 10 µM unless noted 107% | MCF7 breast 92.7% | HCT-116 colon; 10 µM unless noted 104% | HCC-2998 colon 108% | KM12 colon; 10 µM unless noted 111%

Cc1ccc(NCSc2ccc(Cl)cc2)cc1
inactive: SR leukemia 62.5% and 67.7% | RPMI-8226 leukemia; 10 µM unless noted 20.8% | OVCAR-5 ovarian; 10 µM unless noted 106% | SK-OV-3 ovarian 96.2% and 97% | IGROV1 ovarian; 10 µM unless noted 103% and 80.7% | OVCAR-3 ovarian; 10 µM unless noted 71.6% and 78.9% | HS 578T breast; 10 µM unless noted 93.7% and 102% | NCI/ADR-RES ovarian; 10 µM unless noted 88% and 95.8% | T-47D breast; 10 µM unless noted 74.3% and 62.4% | BT-549 breast; 10 µM unless noted 44.9% and 66% | MDA-MB-435 melanoma; 10 µM unless noted 63.8% and 65.7% | SW-620 colon; 10 µM unless noted 86.2% and 96.6% | MCF7 breast 86.9% and 80.7% | HCT-116 colon; 10 µM unless noted 85% and 91% | HCC-2998 colon 92.4% and 94.9% | KM12 colon; 10 µM unless noted 61.4% and 66.5%

CCCCCCCCCCCCCCCc1cc(O)ccc1N
inactive: RPMI-8226 leukemia; 10 µM unless noted 39.9% and 10.3% | OVCAR-8 ovarian; 10 µM unless noted 87.8% and 87.1% | OVCAR-5 ovarian; 10 µM unless noted 92.7% and 124% | SK-OV-3 ovarian 89.2% and 69% | IGROV1 ovarian; 10 µM unless noted 16.5% and 45.2% | OVCAR-3 ovarian; 10 µM unless noted 66.8% and 50.9% | HS 578T breast; 10 µM unless noted 107% and 95.2% | NCI/ADR-RES ovarian; 10 µM unless noted 72.1% and 49.7% | MDA-MB-435 melanoma; 10 µM unless noted 99.4% and 87.2% | SW-620 colon; 10 µM unless noted 114% and 108% | MCF7 breast 72.2% and 35.3% | HCT-116 colon; 10 µM unless noted 94.4% and 91.4% | HCC-2998 colon 96.4% and 101% | KM12 colon; 10 µM unless noted 64.2% and 72%
active: T-47D breast; 10 µM unless noted -5.74% and -86.4%
-36.3% (active) and 12.7% (inactive): BT-549 breast; 10 µM unless noted
65.2% (inactive) and -19.7% (active): OVCAR-4 ovarian; 10 µM unless noted

COc1cc(C(=O)N/N=C/c2ccc(N(C)C)cc2)cc(OC)c1OC
active: SR leukemia 6.85% | OVCAR-3 ovarian; 10 µM unless noted -11.7% | NCI/ADR-RES ovarian; 10 µM unless noted -40.1% | BT-549 breast; 10 µM unless noted -2.93% | MDA-MB-435 melanoma; 10 µM unless noted -11.9%
inactive: RPMI-8226 leukemia; 10 µM unless noted 19.6% | OVCAR-5 ovarian; 10 µM unless noted 44.5% | OVCAR-4 ovarian; 10 µM unless noted 61.7% | HS 578T breast; 10 µM unless noted 46.4% | T-47D breast; 10 µM unless noted 63.3% | SW-620 colon; 10 µM unless noted 26.2% | MCF7 breast 18.3% | HCT-116 colon; 10 µM unless noted 10.1% | KM12 colon; 10 µM unless noted 17%

O=C=NC(c1ccccc1)(c1ccccc1)c1ccccc1
inactive: SR leukemia 96.2% | RPMI-8226 leukemia; 10 µM unless noted 119% | OVCAR-5 ovarian; 10 µM unless noted 99.1% | OVCAR-4 ovarian; 10 µM unless noted 115% | SK-OV-3 ovarian 89.1% | IGROV1 ovarian; 10 µM unless noted 105% | OVCAR-3 ovarian; 10 µM unless noted 116% | HS 578T breast; 10 µM unless noted 111% | NCI/ADR-RES ovarian; 10 µM unless noted 109% | BT-549 breast; 10 µM unless noted 103% | MDA-MB-435 melanoma; 10 µM unless noted 108% | SW-620 colon; 10 µM unless noted 107% | MCF7 breast 102% | HCT-116 colon; 10 µM unless noted 93.5% | HCC-2998 colon 111% | KM12 colon; 10 µM unless noted 103%

CC1(C)OB(c2ccc(Cn3cc(F)c(=O)[nH]c3=O)cc2)OC1(C)C
active: OVCAR-3 ovarian; 50 µM 4.62% | MDA-MB-435 melanoma; 50 µM 4.27%
inactive: RPMI-8226 leukemia; 10 µM 107% | RPMI-8226 leukemia; 50 µM 68.1% | OVCAR-8 ovarian; 10 µM 106% | OVCAR-8 ovarian; 50 µM 75.1% | OVCAR-5 ovarian; 10 µM 97.5% | OVCAR-5 ovarian; 50 µM 70.4% | OVCAR-4 ovarian; 10 µM 111% | OVCAR-4 ovarian; 50 µM 69.9% | IGROV1 ovarian; 10 µM 98.8% | IGROV1 ovarian; 50 µM 44.1% | OVCAR-3 ovarian; 10 µM 104% | HS 578T breast; 10 µM 100% | HS 578T breast; 50 µM 37% | NCI/ADR-RES ovarian; 10 µM 102% | NCI/ADR-RES ovarian; 50 µM 94.1% | T-47D breast; 10 µM 102% | T-47D breast; 50 µM 49.3% | BT-549 breast; 10 µM 104% | BT-549 breast; 50 µM 40.1% | MDA-MB-435 melanoma; 10 µM 83.6% | SW-620 colon; 10 µM 95.8% | SW-620 colon; 50 µM 34.2% | HCT-116 colon; 10 µM 101% | HCT-116 colon; 50 µM 29.3% | KM12 colon; 10 µM 99% | KM12 colon; 50 µM 26.4%

CC1=C(/C=C/C(C)=C/C=C/C(C)=C/C(=O)Nc2ccc(O)cc2)C(C)(C)CCC1
active: SR leukemia -4.85% | IGROV1 ovarian; 10 µM unless noted -0.235% | T-47D breast; 10 µM unless noted 5.78% | MCF7 breast 8.82%
inactive: OVCAR-8 ovarian; 10 µM unless noted 65.9% | OVCAR-5 ovarian; 10 µM unless noted 89.9% | OVCAR-4 ovarian; 10 µM unless noted 44.3% | SK-OV-3 ovarian 69.3% | OVCAR-3 ovarian; 10 µM unless noted 27.8% | HS 578T breast; 10 µM unless noted 63.3% | NCI/ADR-RES ovarian; 10 µM unless noted 39.1% | BT-549 breast; 10 µM unless noted 21.9% | MDA-MB-435 melanoma; 10 µM unless noted 31.7% | SW-620 colon; 10 µM unless noted 67.2% | HCT-116 colon; 10 µM unless noted 55.3% | HCC-2998 colon 51% | KM12 colon; 10 µM unless noted 34.2%
